Results filed as inconclusive are left out. Activity calls are given as the source filed them. The call rests on the fitted dose curve; in most records, active means well fitted inhibition curve with a large enough effect; inconclusive means small, poorly fitted or top-dose-only effect; inactive means no such curve, though single readings can be large or run the other way.
Potency means the concentration at half of the fitted maximal effect.

This experiment is described as follows: qHTS assay for measurement of the activity of small molecule inhibitors on Zika virus induced Caspase-3 activity in human iPSC derived neural progenitor cells (hNPCs) (AID 1224857). Further: nearly all actives have a fitted effect of over 65% in size. Particulars: hNPCs ZIKV-induced caspase-3/7, Caspase-Glo luminescence, 6 h; series mostly up to 45.7 µM; activity change, negative = inhibition: at the top concentration. From the text:
National Center for Advancing Translational Sciences [NCATS]
Johns Hopkins University School of Medicine
Increase in the Caspase-3 activity indicates an activation of apoptosis cell death pathway caused by Zika virus infection in certain types of neuronal cells including human neural progenitor cells (hNPCs), astrocytes, and astrocytoma cell line (SNB-19). This cell-based caspase-3 activity assay measures the increased caspase-3 activity in the human iPSC derived neural progenitor cells (hNPCs) after a 6-hour Zika virus infection with a luminescence readout. A decrease in the luminescence signal in this assay by small molecule treatment indicates an inhibitory effect of that small molecule on the Zika virus induced caspase-3 activity that may correlate with its effect on reduction of Zika virus caused cell death.
The medium for hNPCs consists of DMEM/F12, N2 supplement (ThermoFisher, Cat.# 17502048), NEAA (ThermoFisher, Cat. # 11140050), 2 ug/ml heparin, 2 uM cyclopamine, and B27 (ThermoFisher, Cat. # 17504044). A Caspase-Glo 3/7 assay kit (catalog number G8092; Promega, Madison, WI) was used to detect caspase-3 activity induced by Zika virus infection in human cells. The reagent mixture was reconstituted as described in the protocol from the manufacturer. Polystyrene tissue culture treated and PDL coated white plates were obtained from Greiner Bio-One (Monroe, NC). Cells were seeded in 384- or 1536-well assay plates and cultured at 37 C with 5% CO2 for 16 to 20 hours. The typical cell seeding density in the 1536-well plate assay is 350 cells/well in 3 ul medium for hNPCs in tissue culture treated plates. Compounds were added to cells and incubated for one hour before addition of ZIKV solution to cells (2 FFU/cell). After incubation at 37 C with 5% CO2 for 6 hours, the reagent mixture of Caspase-Glo 3/7 assay kit was added to each well, followed by incubation at room temperature for 30 minutes. The luminescence intensity of the assay plates was measured using a ViewLux plate reader (PerkinElmer). Data were normalized by using the cell-containing wells without ZIKV as a negative control (0% induction of caspase 3/7 activity) and wells containing ZIKV infected cells (Caspase-3 activity induced) as a positive control (100% induction of caspase 3 activity). The percentage inhibitions of the increased Caspase-3 activity by small molecule inhibitors were then calculated.
For orientation: qHTS replaces the single test concentration by a dilution series.
Take `C=CCN1CC[C@]23CCCCC2[C@H]1Cc1ccc(O)cc13` (stereo not given in full): the “activity change, negative = inhibition” value is -24.6% (inactive).

For `Nc1ccc(N=Nc2ccccc2)cc1`, the Potency was 28.2 µM (active).

Consider `CC(C)N[C@@H]1CCn2c(=O)[nH]c3cccc(c32)[C@@H]1O`, for which the Potency was 16.6 µM (active).

As for `CCCCC(CC)COC(=O)c1ccccc1C(=O)OCC(CC)CCCC` (stereo not given), the “activity change, negative = inhibition” value was 30.3% [at 92.8 µM] (inactive).

Turning to `CO/C=C(/C(=O)OC)c1ccccc1Oc1cc(Oc2ccccc2C#N)ncn1`, the “activity change, negative = inhibition” value is -10.4% [at 92.8 µM] (inactive).

For `O=S(=O)(O)C(F)(F)C(F)(F)C(F)(F)C(F)(F)F`, the “activity change, negative = inhibition” value was -9.72% [at 92.8 µM] (inactive).

Turning to `NC(N)=NOCCC(N)C(=O)O` (stereo not given), the “activity change, negative = inhibition” value is 0.771% (inactive).

As to `O=c1[nH]c2ccc(Cl)cc2c(N[C@@H]2CN3CCC2CC3)c1-c1nc2ccccc2[nH]1`, the “activity change, negative = inhibition” value is 228% (inactive).

Regarding `CC(C)(O)C(=O)Nc1ccc([N+](=O)[O-])c(C(F)(F)F)c1`, the “activity change, negative = inhibition” value is 29.6% (inactive).

Consider `CNCCc1c[nH]c2ccc(O)cc12`, for which the “activity change, negative = inhibition” value is 0.897% (inactive).

For the compound `O=C1C=CC[C@@H]2[C@H]3CCCN4CCC[C@@H](CN12)[C@@H]34`, the Potency is 4.69 µM (active).

For the compound `COCC1(CO)C(=O)C2CCN1CC2` (stereo not given), the “activity change, negative = inhibition” value was -8.5% (inactive).

For the compound `c1ccc(CCCN2CCN(CCOC(c3ccccc3)c3ccccc3)CC2)cc1`, the Potency entry was “inactive”.

Turning to `N=c1c2c(-c3ccccc3)c(-c3ccccc3)n(Cc3ccccc3)c2ncn1C1CCC(O)CC1` (stereo not given), the “activity change, negative = inhibition” value was 65.1% (inactive).

For `CC(=CCCC1=CCC(C2=CC(=O)OC2O)OC1O)CCC1=C(C)CCCC1(C)C` (stereo not given), the “activity change, negative = inhibition” value was 46.6% (inactive).

Turning to `COC(=O)c1cncn1C(C)c1ccccc1` (stereo not given), the “activity change, negative = inhibition” value was -7.91% (inactive).

With `O=C1CCC[C@@H]2[C@H]3CCCN4CCC[C@@H](CN12)[C@@H]34`, the “activity change, negative = inhibition” value is -27.6% (inactive).

As for `CC(=O)OCC1=C(C(=O)O)N2C(=O)[C@@H](N)[C@@H]2SC1`, the “activity change, negative = inhibition” value was -31.4% (inactive).

For the compound `C=CCON=C(C[C@H]1O[C@@H]2O[C@]3(C)CC[C@@H]4[C@H](C)CC[C@@H]([C@H]1C)[C@@]24OO3)[C@H]1O[C@@H]2O[C@]3(C)CC[C@H]4[C@H](C)CC[C@@H]([C@@H]1C)[C@@]24OO3`, the “activity change, negative = inhibition” value is -26.5% (inactive).

In the case of `CNCCc1ccc(O)c(O)c1`, the “activity change, negative = inhibition” value is -5.19% (inactive).

For `C[C@]12Cc3cn[nH]c3C[C@@H]1CC[C@@H]1[C@H]2CC[C@@]2(C)[C@H]1CC[C@]2(C)O`, the “activity change, negative = inhibition” value was 20.8% (inactive).

Take `Clc1ccc(C(c2ccc(Cl)cc2)n2cc[n+](CC(OCc3ccc(Cl)cc3Cl)c3ccc(Cl)cc3Cl)c2)cc1` (stereo not given): the Potency entry was “inactive”.

In the case of `C[C@]12CC[C@@H]3[C@@H](CCC4=CC(=O)CC[C@@H]43)[C@@H]1CC[C@@H]2OC(=O)CCc1ccccc1`, the “activity change, negative = inhibition” value is 125% (inactive).

For the compound `COC(C)(C)CCCC(C)C/C=C/C(C)=C/C(=O)OC(C)C` (stereo not given), the “activity change, negative = inhibition” value is -3.17% (inactive).

Take `NC(=NCCC[C@H](N)C(=O)O)N[N+](=O)[O-]`: the “activity change, negative = inhibition” value was 3.76% (inactive).

For the compound `COc1ccc(C(=O)c2c(C)n(CCN3CCOCC3)c3cc(I)ccc23)cc1`, the “activity change, negative = inhibition” value is 50% (inactive).

Consider `NCCc1c[nH]c2ccc(O)cc12`, for which the “activity change, negative = inhibition” value is 24.9% (inactive).

For `C[C@](O)(COc1ccc(C#N)cc1)C(=O)Nc1ccc(C#N)c(C(F)(F)F)c1`, the “activity change, negative = inhibition” value was -1.27% (inactive).

Turning to `CO[C@H]1CCC(O[C@H]2C[C@H]([C@]3(C)CC[C@]4(C[C@H](O)[C@@H](C)[C@@H]([C@@H](C)C=C(C)C(=O)[C@H](C)C[C@H](C)C(=O)O)O4)O3)O[C@]3(O[C@@H]([C@H]4O[C@@](O)(CO)[C@H](C)C[C@H]4C)C[C@H]3C)[C@H]2C)O[C@H]1C` (stereo not given in full), the “activity change, negative = inhibition” value is -2.13% (inactive).

Regarding `O=C(N[C@@H](COc1ccc2[nH]c(=O)[nH]c2c1)c1ccccc1)c1cccn(Cc2ccc(F)c(F)c2)c1=O`, the “activity change, negative = inhibition” value is -6.33% (inactive).

`O=C(O)Cc1cnc[nH]1`: the “activity change, negative = inhibition” value is 16.6% (inactive).

For `NC(=O)CN1CC(O)CC1=O` (stereo not given), the “activity change, negative = inhibition” value was 19.6% (inactive).

As to `CC[N+]1(CCOC(=O)C(O)(c2ccccc2)c2ccccc2)CCCCC1`, the “activity change, negative = inhibition” value was -14.2% (inactive).

Consider `CS(=O)(=O)c1ccc(C(=O)C2C(=O)CCCC2=O)c([N+](=O)[O-])c1`, for which the “activity change, negative = inhibition” value is -1.57% [at 92.8 µM] (inactive).

Consider `CCCCCCCCc1ccc(O)cc1`, for which the “activity change, negative = inhibition” value was -4.57% [at 92.8 µM] (inactive).

`CCN1CCN(C(=O)Cc2ccc(Nc3ncc(F)c(Nc4ccc(C(=O)Nc5ccccc5Cl)cc4)n3)cc2)CC1`: the “activity change, negative = inhibition” value is 14.9% (inactive).

`Cc1ccc(Cl)c(O)c1`: the “activity change, negative = inhibition” value is 21.2% (inactive).

Take `NC(CP(=O)(O)O)C(=O)O` (stereo not given): the “activity change, negative = inhibition” value was -17% (inactive).

On to `NC1CCc2cc(O)c(O)cc2C1` (stereo not given), for which the “activity change, negative = inhibition” value was 21.2% (inactive).

In the case of `C[C@@H]1CC[C@@]2(OC1)O[C@H]1C[C@H]3[C@@H]4CC=C5C[C@@H](O[C@@H]6O[C@H](CO)[C@@H](O[C@@H]7O[C@@H](C)[C@H](O)[C@@H](O)[C@@H]7O)[C@H](O)[C@@H]6O[C@@H]6O[C@@H](C)[C@H](O)[C@@H](O)[C@@H]6O)CC[C@]5(C)[C@@H]4CC[C@]3(C)[C@@H]1[C@H]2C`, the “activity change, negative = inhibition” value is -12.6% (inactive).

The values are drawn from PubChem BioAssay (NCATS).
